Screens deposited in PubChem BioAssay by The Scripps Research Institute Molecular Screening Center.
PAFAH1B3 FP inh: PAFAH1B3 enzyme inhibitors, primary screen, biochemical, fluorescence polarization, human | Platelet-activating factor acetylhydrolase IB subunit alpha1 (Homo sapiens), Q15102 | inhibition, % at 3.39 µM | 0.28% of 340,000 active | AID 492972, 2010 | recombinant PAFAH1B3, FP-rhodamine probe;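 active = inhibition above the screen-wide average of all tested compounds plus 3 SD, cut at about 25% in these data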
Target sequence (Q15102 whole entry, looked up): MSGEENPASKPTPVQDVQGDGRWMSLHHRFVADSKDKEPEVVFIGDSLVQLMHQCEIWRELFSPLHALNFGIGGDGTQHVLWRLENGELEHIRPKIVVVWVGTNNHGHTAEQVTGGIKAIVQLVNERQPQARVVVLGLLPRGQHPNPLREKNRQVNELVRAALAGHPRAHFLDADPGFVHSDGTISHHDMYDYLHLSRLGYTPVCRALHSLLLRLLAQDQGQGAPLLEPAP
PAFAH2 FP inh: PAFAH2 enzyme inhibitors, primary screen, biochemical, fluorescence polarization, human. Platelet-activating factor acetylhydrolase 2, cytoplasmic (Homo sapiens), Q99487. recombinant PAFAH2, FP-rhodamine activity probe. inhibition, % at 3.39 µM. 0.99% of 340,000 active. AID 492956, 2010;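 active = inhibition above the mean over all tested compounds plus 3 SD, cut at about 30% in these data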;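 note: inhibitors block probe labeling of enzyme so polarization drops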
ZTA DNA inh: blocks Epstein-Barr virus ZTA, an EBNA-1 counter-screen; ZTA-DNA binding, fluorescence polarization; 0.15% of 320,000 active; AID 2234; P03206; inhibition, % at 11 µM; in the data active = inhibition above about 33%
PAFAH1B2 inh: PAFAH1B2 enzyme inhibitors, primary screen, biochemical, fluorescence polarization, human | Platelet-activating factor acetylhydrolase IB subunit alpha2 (Homo sapiens), P68402 | recombinant PAFAH1B2, FP-rhodamine activity probe | inhibition, % at 3.39 µM | 1.2% of 340,000 active | AID 492953, 2010;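 active = inhibition above the mean of all tested compounds plus 3 SD, cut at about 24% in these data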
pPAFAH inh: pPAFAH enzyme inhibitors, primary screen, biochemical, fluorescence polarization, human | recombinant pPAFAH, FP-rhodamine probe fluorescence polarization | 1.5% of 330,000 active | inhibition, % at 3.39 µM | AID 463082, 2010;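 active = inhibition above the mean inhibition across the screen plus 3 SD, cut at about 25% in these data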;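 note: inhibitors block binding of the rhodamine activity-based probe so polarization drops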
Target sequence (Q13093 whole entry, looked up): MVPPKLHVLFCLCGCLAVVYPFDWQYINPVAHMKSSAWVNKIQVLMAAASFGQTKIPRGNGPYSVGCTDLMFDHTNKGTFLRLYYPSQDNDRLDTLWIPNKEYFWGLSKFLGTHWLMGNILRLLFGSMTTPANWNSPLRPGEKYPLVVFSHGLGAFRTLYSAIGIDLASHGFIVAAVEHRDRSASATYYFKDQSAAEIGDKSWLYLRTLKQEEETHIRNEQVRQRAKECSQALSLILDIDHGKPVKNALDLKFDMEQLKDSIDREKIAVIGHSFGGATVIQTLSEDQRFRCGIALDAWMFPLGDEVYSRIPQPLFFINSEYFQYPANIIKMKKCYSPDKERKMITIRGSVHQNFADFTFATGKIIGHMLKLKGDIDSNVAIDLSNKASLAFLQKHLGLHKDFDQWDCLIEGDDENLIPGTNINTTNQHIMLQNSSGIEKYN
EBNA-1 inhibitor: EBNA-1 DNA-binding inhibitors, primary screen, biochemical, fluorescence polarization | inhibition, % at 14.8 µM | 0.34% of 300,000 active; in the data active = inhibition above about 28%
ZTA inh confirm: EBV Zta binding to ZRE DNA, inhibitors, confirmation, biochemical, fluorescence polarization, triplicate. 30% of 320 active. AID 2361, 2010. shares compounds with ZTA DNA inh. inhibition, % at 11.1 µM;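 active = mean inhibition across triplicate runs above the hit threshold derived for the original primary screen, cut at about 33% in these data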
EBNA-1 counter: EBNA-1 DNA-binding inhibition, counter-screen for ZTA inhibitor project, biochemical, fluorescence polarization. shares compounds with ZTA DNA inh. inhibition, % at 14.8 µM. 320 tested, under 10 active. AID 2362, 2010; call rule not given here
Of the large screens only hits and unclear results are named; the others gave an inactive call (follow-up assays come after a bar, where shown). Compounds with a hit are over-represented: about 2.9% of the library has one in this group of screens.

COCC(=O)N/N=C(\C)CC(=O)NCc1ccco1	none
CSc1ccc(S(=O)(=O)NC(C)c2ccccc2)cc1 (centres undefined)	none (no result: PAFAH1B3 FP inh, PAFAH2 FP inh, PAFAH1B2 inh)
CC1(C)OC(=O)C(=Cc2ccc(-c3ccc(Cl)c(C(=O)O)c3)o2)C(=O)O1	none
C#CCOc1c(/C=C\c2nc(O)c([N+](=O)[O-])c(=O)[nH]2)cc(Br)cc1OC	ZTA DNA inh 50 | ZTA inh confirm inactive | EBNA-1 counter inactive
CCN(CC)CCOC(=O)c1ccc(N/C=C(/C#N)c2nc(-c3ccc(OC)cc3)cs2)cc1	ZTA DNA inh 47 | ZTA inh confirm inactive | EBNA-1 counter inactive
O=C1c2ccccc2-c2onc3ccc(NCCCn4ccnc4)c1c23	ZTA DNA inh 49, pPAFAH inh 105 (no result: PAFAH1B3 FP inh, PAFAH2 FP inh, PAFAH1B2 inh) | ZTA inh confirm inactive | EBNA-1 counter inactive
C#CCOCCOCCOCCNc1nc(N2CCN(C(=O)CCCCCCCCCCNC(=O)Cn3cc(CCCCCN)nn3)CC2)nc(N2CCN(C(=O)CCCCCCCCCCNC(=O)[C@H]([C@@H](C)CC)n3cc(CCCCCN)nn3)CC2)n1	ZTA DNA inh 83 | ZTA inh confirm 35 | EBNA-1 counter inactive
Cc1nn(CC(=O)Nc2ccc(C(=O)N3CCCCC3)cc2)c(=O)c2ccccc12	ZTA DNA inh 35 | ZTA inh confirm inactive | EBNA-1 counter inactive
CC1(C)CC(=O)C(C(C2=C(O)CC(C)(C)CC2=O)c2ccc(O)c([N+](=O)[O-])c2)=C(O)C1	none
COc1cc(/C=C2\COC/C(=C\c3ccc(O)c(OC)c3)C2=O)ccc1O	ZTA DNA inh 52 | ZTA inh confirm 42 | EBNA-1 counter inactive
C#CCOCCOCCOCCNc1nc(N2CCN(C(=O)CCCCCCCCCCNC(=O)[C@H](CCCCN)n3cc(CCO)nn3)CC2)nc(N2CCN(C(=O)CCCCCCCCCCNC(=O)[C@H](CCCN=C(N)N)n3cc(C[C@@H](C)CC)nn3)CC2)n1	ZTA DNA inh 36 | ZTA inh confirm 65 | EBNA-1 counter inactive
C#CCOCCOCCOCCNc1nc(N2CCN(C(=O)CCCCCCCCCCNC(=O)[C@H](CCCCN)n3cc(CCCC(=O)O)nn3)CC2)nc(N2CCN(C(=O)CCCCCCCCCCNC(=O)[C@H](CCCN=C(N)N)n3cc(C[C@@H](C)CC)nn3)CC2)n1	ZTA DNA inh 48 | ZTA inh confirm inactive | EBNA-1 counter inactive
CCNc1c([N+](=O)[O-])c(=O)oc2ccccc12	ZTA DNA inh 35 | ZTA inh confirm inactive | EBNA-1 counter inactive
O=C(N/N=C/c1c[nH]c2ccccc12)c1cccc(O)c1	none
CNc1nc(-c2c[nH]c3ccccc23)cs1	none
COc1cc(OC)cc(-c2c(C#Cc3ccsc3)c3cc(-c4ccc(C(N)=O)cc4)ccc3n2C)c1	ZTA DNA inh 40 (no result: EBNA-1 inhibitor) | ZTA inh confirm inactive | EBNA-1 counter inactive
CN1C2=C(C(=O)CC(C)(C)C2)C(c2cccs2)C2=C1CC(C)(C)CC2=O	none
C#CCOCCOCCOCCNc1nc(N2CCN(C(=O)CCCCCCCCCCNC(=O)Cn3cc(CCCCCN)nn3)CC2)nc(N2CCN(C(=O)CCCCCCCCCCNC(=O)[C@H](CO)n3cc(CCCCCN)nn3)CC2)n1	ZTA DNA inh 50 | ZTA inh confirm 36 | EBNA-1 counter inactive
CCOc1ccc(NC(=O)CSc2nccn(-c3ccc4c(c3)OCCO4)c2=O)cc1	ZTA DNA inh 47 | ZTA inh confirm inactive | EBNA-1 counter inactive
Cc1[nH]n2c(=O)c3c(nc2c1-c1cccc2ccccc12)CCC3	none
O=C(O)C1(c2ccccc2)CCN(S(=O)(=O)c2cccc(Cl)c2)CC1	none
Cc1ccc2sc(NC(=O)CSc3nc(C)cc(C)c3C#N)nc2c1	ZTA DNA inh 38 | ZTA inh confirm inactive | EBNA-1 counter inactive
CCC(C(=O)OCC(=O)Nc1ccc(C)c(S(=O)(=O)N2CCOCC2)c1)c1ccccc1 (centres undefined)	none
O=C1/C(=C/c2ccc(O)cc2)SC(=S)N1Cc1cccnc1	ZTA DNA inh 77 | ZTA inh confirm inactive | EBNA-1 counter inactive
CC(=O)Nc1ccc2c(c1Br)Cc1ccccc1-2	none (no result: ZTA DNA inh, pPAFAH inh, EBNA-1 inhibitor)
O=C(NC1CC1)C1CCN(C2CCN(C(=O)CC3=CCCCC3)CC2)CC1	none
COc1cccc(NC(=S)N(CCCN2CCOCC2)C(C)c2cc3ccccc3o2)c1 (centres undefined)	none
COc1ccc([C@@H]2CC=C(C(=O)O)[C@H](c3ccc(Cl)cc3)N2S(=O)(=O)c2ccc(C)cc2)cc1OC	none
CCc1nnc(NS(=O)(=O)c2ccc(NC(=S)NC(=O)/C=C/c3ccccc3)cc2)s1	ZTA DNA inh 37 | ZTA inh confirm inactive | EBNA-1 counter inactive
CCOC(=O)C1(C)NC(c2cccc(C)c2)C2C(=O)N(c3ccccc3)C(=O)C21 (centres undefined)	ZTA DNA inh active | ZTA inh confirm inactive | EBNA-1 counter inactive
Cc1ccc(NC(=O)COC(=O)CNC(=O)c2ccc(C)s2)cc1	none
Cc1cccc(SC2CCN(C(=O)C3CCC(=O)N(C4CC4)C3)CC2)c1 (centres undefined)	none
Cc1ccc(NC(=O)c2cncc(Br)c2)nc1	none
Cc1ccc(C(=O)NCC(=O)OCC(=O)NCC(F)(F)F)cc1	none
Cn1c(SCC(=O)N2CCN(c3ccccc3)CC2)nnc1-c1ccncc1	ZTA DNA inh 38 | ZTA inh confirm inactive | EBNA-1 counter inactive
CC(=O)Nc1c(S(=O)(=O)c2ccccc2)c2nc3ccccc3nc2n1Cc1ccccc1	none
CCn1c(CSc2nccn2C)nc2cc(C(=O)O)ccc21	ZTA DNA inh 38, PAFAH1B2 inh 30 | ZTA inh confirm inactive | EBNA-1 counter inactive
C=CCn1c(NS(=O)(=O)c2ccccc2)c(S(=O)(=O)c2ccc(C)cc2)c2nc3ccccc3nc21	ZTA DNA inh 56 | ZTA inh confirm inactive | EBNA-1 counter inactive
COc1ccc(OC)c(S(=O)(=O)N2CCCC(C(=O)N3CCCCCC3)C2)c1 (centres undefined)	none
COC/C=C/C1=CC2=CC(=O)C(C)(OC(=O)c3cnc4ccccc4n3)C(=O)C2=CO1 (centres undefined)	ZTA DNA inh 40, pPAFAH inh 55 (no result: PAFAH1B3 FP inh, PAFAH2 FP inh, PAFAH1B2 inh) | ZTA inh confirm inactive | EBNA-1 counter inactive
